Results as given in PubChem BioAssay (NCATS).
Inconclusive results are not listed. Entries that show only a call come without a potency. Activity calls are given as the source filed them. Calls follow the shape of the dose curve; as a rule, active = well fitted activation curve with a large enough effect; inconclusive = small, poorly fitted or top-dose-only effect; inactive = flat fitted curve, though single readings scatter.

Test: Primary redox qHTS assay for identification of artifact compounds. (AID 1845223)
Conditions: Amplex Red/HRP redox cycling with DTT, fluorescence; series mostly up to 53.8 µM
Method in brief: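 Amplex Red (25 uM) and HRP (250 mU/mL) in HBSS, with compounds for 15 min, then 250 uM DTT for 30 min, room temperature, dark. Fluorescence 525/598 nm read; normalized to DMSO and 10 uM DA3003; Hill fit.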

| SMILES | Potency |
| --- | --- |
| O=C(O)Cc1ccc2oc(-c3ccc(NC(=O)/C=C/c4ccc(Br)cc4)c(F)c3)nc2c1 | inactive |
| CC1(C)CCCC2(C)C1C(O)C=C(CO)C2(O)CO (centres undefined) | inactive |
| COc1ccc(Cl)c(Nc2nc3ccccc3nc2NS(=O)(=O)c2cccc(NC(=O)C(C)(C)N)c2)c1 | inactive |
| CC(C)CN(C[C@@H](O)[C@H](Cc1ccccc1)NC(=O)O[C@@H]1CO[C@H]2OCC[C@H]21)S(=O)(=O)c1ccc(N)cc1 | inactive |
| COC(=O)c1ccnc(-c2cc(C(=O)NCCc3ccccc3)ccn2)c1 | inactive |
| COc1cc(O)c2c(c1)C1=CC(O)C(O)CC1(C)OC2=O (centres undefined) | inactive |
| CC1=C(C(=O)OCc2ccccc2)C(c2ccc(-c3ccccc3)cc2)NC(=O)N1CCCCCC(=O)O (centres undefined) | inactive |
| Nc1ccc(/C=C/C(=O)NCc2cc3cc(-c4ccc(C(=O)N5CCC(F)(F)CC5)cc4)cc(-c4ccc(F)cc4)c3o2)cn1 | inactive |
| CC(C)c1cc(C(=O)N2CC[C@@H](NC(=O)C3CC3)C2)n[nH]1 | inactive |
| CC1CCN(C(=O)CC#N)CC1N(C)c1ncnc2[nH]ccc12 (centres undefined) | inactive |
| CC(C)C(N)C(=O)OCCOCn1cnc2c(=O)[nH]c(N)nc21 (centres undefined) | inactive |
| O=C(c1ccc(/C=C/c2n[nH]c3ccccc23)cc1)N1CCNCC1 | inactive |
| CNC(=S)NS(=O)(=O)c1cc(CCNC(=O)c2cc(Cl)ccc2OC)ccc1OC | inactive |
| CO/N=C(/C(=O)N[C@@H]1C(=O)N2C(C(=O)O)=C(Cn3ccc(=N)n3CCO)CS[C@H]12)c1csc(N)n1 | inactive |
| Cn1cncc1C(N)(c1ccc(Cl)cc1)c1ccc2c(c1)c(-c1cccc(Cl)c1)cc(=O)n2C (centres undefined) | inactive |
| CC(C)C1=CC2C(CC[C@]2(C)O)[C@](C)(O)CC1 (some centres undefined) | inactive |
| C=C[C@H]1[C@H](O[C@@H]2O[C@H](CO)[C@@H](O)[C@H](O)[C@H]2O)OC=C(C(=O)OC)[C@H]1C/C=C(/C=O)[C@@H]1C(C(=O)OC)=CO[C@@H](O[C@@H]2O[C@H](CO)[C@@H](O)[C@H](O)[C@H]2O)[C@@H]1C=C | inactive |
| CCOC(=O)C(CCc1ccccc1)NC(C)C(=O)N1C(=O)N(C)CC1C(=O)O (centres undefined) | inactive |
| COc1cc2oc(-c3ccc(O)cc3O)cc2c(OC)c1CC=C(C)C | inactive |
| CNC(=O)c1cccc(-c2ccc3c(N4CCOC[C@@H]4C)nc(N4CCOC[C@@H]4C)nc3n2)c1 | inactive |
| Cc1ccc(NC(=O)Nc2cc(C(F)(F)F)ccc2F)cc1Nc1ccc2c(c1)NC(=O)/C2=C\c1ccc[nH]1 | inactive |
| C/C=C/C=C/C(=O)N1CC[C@]23c4ccccc4N[C@H]4N(C)c5cccc6c5[C@@]42CCN([C@H]6C2OC2(C)C)[C@H]13 (some centres undefined) | inactive |
| Cc1nc2sc(C(=O)NCc3ccncc3)c(N)c2c(C)c1Cl | inactive |
| C=C1C(O)CC2C(C(=O)O)=COC(O[C@@H]3O[C@H](COC(=O)/C=C/c4ccc(O)cc4)[C@@H](O)[C@H](O)[C@H]3O)C12 (some centres undefined) | inactive |
